Rows were chosen to be rich in hits. Some 19% of all compounds tested hit in one or more screens of this group.
HepG2 viability: qHTS for Inhibitors of TGF-b: Cytotox Counterscreen. HepG2 CAGA-GFP viability, ATP luminescence, 18 h. Potency, µM (top dose mostly 46.1 µM), hits mostly cytotoxic. 410,000 compounds, 0.76% hits
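HepG2 CAGA-GFP cells (1000/well, DMEM with 1% FBS) received compound, then TGF-beta at 500 pg/mL final, and were incubated 18 hours at 37 degrees C. Viability was read by CellTiter-Glo luminescence. Media-only wells were set as complete cell-killing and DMSO as no toxicity.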
ASM inhibitor: Inhibitors of Secretory Acid Sphingomyelinase (S-ASM): qHTS | Sphingomyelin phosphodiesterase (Homo sapiens), P17405 | placental ASM, HMU-PC fluorogenic substrate, 60 min | Potency, µM (highest dose often 57.5 µM), most hits filed as inhibitors | 340,000 compounds, 0.006% hits | AID 504937, 2011
Target sequence (P17405 47-631 limits assumed): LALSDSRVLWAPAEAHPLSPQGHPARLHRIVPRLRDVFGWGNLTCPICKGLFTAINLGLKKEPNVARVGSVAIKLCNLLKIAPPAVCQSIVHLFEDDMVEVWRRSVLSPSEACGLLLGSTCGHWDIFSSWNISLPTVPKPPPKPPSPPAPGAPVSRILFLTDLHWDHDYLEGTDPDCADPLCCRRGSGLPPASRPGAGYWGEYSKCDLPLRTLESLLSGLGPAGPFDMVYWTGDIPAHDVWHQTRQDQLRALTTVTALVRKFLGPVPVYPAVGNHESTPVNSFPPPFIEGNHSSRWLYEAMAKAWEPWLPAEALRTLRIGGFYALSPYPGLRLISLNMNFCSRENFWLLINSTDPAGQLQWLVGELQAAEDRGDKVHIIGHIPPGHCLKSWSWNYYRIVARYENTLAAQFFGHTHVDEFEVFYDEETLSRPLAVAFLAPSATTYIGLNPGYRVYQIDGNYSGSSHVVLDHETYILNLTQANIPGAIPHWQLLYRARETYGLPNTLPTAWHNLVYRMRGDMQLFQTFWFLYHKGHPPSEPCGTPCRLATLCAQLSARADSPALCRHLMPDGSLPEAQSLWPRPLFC
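HMU-PC0 cleavage (9 uM final) by human placental ASM, 60 min at 37 °C following 10 min compound exposure at RT; stopped at pH 10, fluorescence Ex 386/Em 447 nm.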
DT40 TDP1 CPT: qHTS for Inhibitors of human tyrosyl-DNA phosphodiesterase 1 (TDP1): qHTS in cells in presence of CPT. AID 686979, 2013. 420,000 compounds, 12% hits. Potency, µM (highest dose often 46.2 µM), actives largely listed as inhibitors. chicken DT40 Tdp1-/-;hTDP1 cells + 20 nM CPT, ATP luminescence, 48 h; further: nearly all actives have a fitted effect of over 55% in size
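Cell growth measured by CellTiter-Glo luminescence after a minimum 48 h, 37 C compound exposure with 20 nM CPT in Tdp1-knockout DT40 cells stably expressing hTDP1, seeded 400/well; qHTS titration format.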
IL1B secr inh: qHTS for Inhibitors of Inflammasome Signaling: IL-1-beta AlphaLISA Primary Screen; THP-1 LPS/ATP IL-1B secretion, AlphaLISA, 16 h; active compounds read low; 360,000 compounds, 4.7% hits; AID 743279, 2014; activity change, % at 57.5 µM; in the data active means activity change below about -50%; inconclusive means mostly about -30% to -49%
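THP-1 cells pretreated 1 hr with compounds (up to 57.5 uM final), then stimulated with LPS (250 ng/mL final) plus ATP (1.25 mM final); secreted IL-1B measured by AlphaLISA after 16 hr, decreased signal indicating inhibition.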
TGFb inhibitor: qHTS for Inhibitors of TGF-b. HepG2 CAGA-GFP TGF-b/SMAD3 reporter, GFP fluorescence, 18 h; TGF-beta stimulated, 500 pg/mL final. Potency, µM (top dose mostly 46.1 µM), usual class: inhibitors. 410,000 compounds, 1.2% hits. AID 588855, 2011; further: nearly all actives have a fitted effect of over 65% in size
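TGF-beta reporter screen: HEPG2 CAGA-GFP, 1% FBS, 500 pg/mL TGF-beta final, 18 h; per-cell GFP summed per well; curves fitted and categorized by class.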
TDP1 cell noCPT: qHTS for Inhibitors of human tyrosyl-DNA phosphodiesterase 1 (TDP1): qHTS in cells in absence of CPT. AID 686978, 2013. Potency, µM (series often up to 46.2 µM), most hits filed as inhibitors. 420,000 compounds, 15% hits. DT40 Tdp1-/- hTDP1 cells, no CPT, ATP luminescence, 48 h; further: nearly all actives have a fitted effect of over 55% in size
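Camptothecin absent (DMSO only). Human TDP1-complemented DT40 knockout cells, 400 cells/well, 37 °C for minimum 48 hr; ATP measured via CellTiter-Glo, 30 min dark incubation, luminescence.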
A number is an active result; 0 = inactive; ? = inconclusive; - = not tested or not shown; ! = not confirmed by another sample; [ ] = remark or other dose. Unless noted, the call rests on the fitted dose curve; in most records, active means well fitted curve in the direction sought with a large enough effect; inconclusive means small, poorly fitted or top-dose-only effect, or another doubt; inactive means no such curve, though single readings can be large; an effect the other way counts as inactive or inconclusive.

SMILES | HepG2 viability | ASM inhibitor | DT40 TDP1 CPT | IL1B secr inh | TGFb inhibitor | TDP1 cell noCPT
CC(NC(=O)C1CCN(c2nnc(N3CCCC3=O)s2)CC1)c1ccccc1 (stereo not drawn) | 0 | 0 | 0 | 0 | 0 | 0
CC(C)Sc1ncc(Cl)c(C(=O)Nc2ccc(S(=O)(=O)N3CCCCC3C)cc2)n1 (stereo not drawn) | 0 | - | ? | - | 0 | 18µM
Fc1ccccc1N1CCN(c2ncnc3[nH]ncc23)CC1 | 0 | 0 | 15µM | 0 | 0 | ?
COc1cccc(NC(=O)NCC2CCN(Cc3ccc(F)cc3)CC2)c1 | 0 | 0 | 0 | 0 | 0 | 0
COc1ccc(CNC(=O)CCn2c(=O)c3cccn3c3ccc(F)cc32)cc1OC | 0 | - | 0 | - | 0 | ?
Cc1ccc([C@H]2C[C@H](n3cc(-c4ccc(F)cc4)nn3)[C@@H](O)CN2C(=O)C2CCCCC2)cc1 | 0 | - | 0 | 0 | 0 | 0
Cc1csc2ncnc(NC3CCN(Cc4ccccc4)CC3)c12 | 0 | 0 | 1.03µM | ? | 0 | 0.651µM
CCS(=O)(=O)c1ccc2c(c1)N(S(C)(=O)=O)CC(C(=O)NN)O2 (stereo not drawn) | 0 | 0 | 0 | 0 | 0 | 0
CCc1ccc(NC(=O)CC2C(=O)N(c3ccc(Cl)cc3)C(=O)N2C2CCCC2)cc1 (stereo not drawn) | 0 | - | ? | - | ? | 18µM
C=CCC1(Cl)C(=O)C(Cl)=C(N2CCN(C)CC2)C1(OC)OC (stereo not drawn) | 0 | 0 | 0 | 0 | 0 | 0
CCCCNC(=O)C[C@@H]1C[C@@]2(C(=O)OCC)CCCC=C2N(Cc2ccc(Cl)cc2Cl)C1=O | - | - | 21µM | ? | - | 0
CC1(C)C2CCC1(C)C(OCC[N+](C)(C)CC(=O)OC1CCCCC1)C2 (stereo not drawn) | 0 | 0 | 1.2µM | 0 | 0 | 0.65µM
CCCNC(=O)C(Cc1cccc(C#N)c1)NC(=O)c1ccc(C#N)cc1 (stereo not drawn) | 0 | 0 | ? | 0 | 0 | 0
Oc1ccccc1-c1nc(NCc2ccccc2)c2ccccc2n1 | 0 | 0 | 0 | 0 | 0 | ?
Cc1ccc(C)c(NC(=O)CCN2C(=O)C3CC=CCC3C2=O)c1 (stereo not drawn) | 0 | 0 | 0 | 0 | 0 | 0
CC(C)(C)n1nc2c(c1NC(=O)c1ccccc1S(=O)(=O)C(F)F)CS(=O)(=O)C2 | 0 | 0 | 0 | 0 | 0 | 0
NC(=O)COC(=O)c1ccc(Cl)c(S(=O)(=O)N(Cc2ccccc2)c2ccc(Cl)cc2)c1 | 0 | 0 | 0 | 0 | 15.8µM | 0
Cc1cc(=O)[nH]c(N/N=C/c2ccc(Br)s2)n1 | 0 | 0 | 0 | 0 | 0 | 0
C[C@@H]1CN([C@@H](C)CO)C(=O)Cc2cc(NC(=O)Nc3cccc4ccccc34)ccc2O[C@@H]1CN(C)Cc1ccc(C(F)(F)F)cc1 | 0 | 0 | ? | - | ? | 16µM
COc1ccccc1N1CCN(c2ccc(=O)n(CC(=O)Nc3cc(F)ccc3C)n2)CC1 | 0 | - | 14.6µM | - | 0 | 23.1µM
CCOC(=O)c1cccc(NC(=O)C2CCN(S(=O)(=O)c3c(C)noc3/C=C/c3ccc(C)cc3)CC2)c1 | 0 | - | 21µM | - | ? | 12µM
CN(C)c1ccc(C2CCc3ccccc3N2C(=O)c2ccccc2)cc1 (stereo not drawn) | 0 | - | 11.2µM | - | 0 | 7.94µM
Cc1ccc(CN2CCC(=O)N(Cc3ccccn3)CC2)c(C)c1 | - | - | 0 | - | - | 0
COc1ccc(C(=O)N=c2sc3ccccc3n2C)cc1OC | 0 | 0 | ? | 0 | 0 | 15µM
COc1ccc(C2NC(=O)NC(C)=C2C(=O)OCC2CCCCC2)cc1OC (stereo not drawn) | 0 | 0 | 0 | 0 | 0 | ?
SMILES | HepG2 viability | ASM inhibitor | DT40 TDP1 CPT | IL1B secr inh | TGFb inhibitor | TDP1 cell noCPT
CCn1c(=O)c(-c2ccccc2)c(O)c2ccccc21 | 0 | 0 | 0 | 0 | 0 | 0
C=CCNc1nc(N)c([N+](=O)[O-])c(Nc2ccccc2OC)n1 | 0 | 0 | ? | 0 | 0 | 0
CCCC(=NC(C)CC)C1=C(O)CC(c2ccccc2)CC1=O (stereo not drawn) | 0 | 0 | ? | -67 | 0 | ?
OCC[C@H]1C[C@@H](O)[C@H](O)[C@@]2(CCc3ccccc3CO2)O1 | 0 | 0 | 0 | 0 | 0 | 0
O=C(c1ccco1)N1CCN(C(c2ccccc2Cl)c2nnnn2Cc2ccco2)CC1 (stereo not drawn) | 0 | 0 | 16.4µM | 0 | 0 | ?
Cc1cccc(C)c1Nc1nc2ccccc2nc1NS(=O)(=O)c1ccccc1 | 0 | - | ? | - | 0 | 0
CCn1c(=O)c2sccc2n2c(CCC(=O)Nc3ccc(C(C)C)cc3)nnc12 | 0 | - | ? | - | 0 | 23µM
Nc1c(S(=O)(=O)c2ccccc2)c2nc3ccccc3nc2n1Cc1ccco1 | 0 | 0 | 18.4µM | 0 | 0 | ?
C=CCn1cc(/C=C2\SC(N3CCOCC3)=NC2=O)c2ccccc21 | 0 | 0 | ? | 0 | 0 | ?
CCCCCCSc1cccc(-c2nc3ccc(C)cn3c2NC2CCCCC2)c1 | 0 | 0 | ? | 0 | 0 | ?
Cc1ccc(-c2c[n+]3c(n2-c2ccccc2)SCC3)cc1 | 0 | 0 | 3.3µM | 0 | 0 | 2.3µM

Assay outcomes (PubChem BioAssay)
